Experimental data from publication PMC7826789 (International Journal of Molecular Sciences, 2021).

Tested on: MAP4K4
Conditions: Compound Concentration (nM):1000
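Further: KINOMEscan scanMAX binding as percent activity remaining versus control; lower means stronger binding.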

Going from Cl.O=S1CCN(Cc2ccc(-c3ccc4ncnc(Nc5ccc(OCc6ccccc6)c(F)c5)c4c3)o2)CC1 [GW576924A] to Cl.c1ccc(Cc2nc3ccc(Nc4ncnc5ccccc45)cc3[nH]2)cc1 [GR269666A], the “Percent Control” value rises from 91% to 100%.

First: COc1ccc2[nH]c3c4[nH]c5ccc(OC)cc5c4c4c(c3c2c1)C(=O)NC4=O [GW296115X]
Second: CCS(=O)(=O)c1ccc(OC)c(Nc2ncc(-c3cccc(OC)c3)o2)c1 [GW580509X]
The “Percent Control” value of the first is lower: 2.7% for the first, 100% for the second.

Compared with COc1cc2ncnc(Nc3ccc4c(cnn4Cc4ccccc4)c3)c2cc1OC.Cl [GW282449A], CN(C)c1cc2c(Nc3ccc4c(cnn4Cc4ccccc4)c3)ncnc2cn1 [GW282974X] is lower in “Percent Control” value: 100% for the first, 76% for the second.

Compared with COc1cc(C=NNc2ncnc3c2cnn3-c2ccccc2)ccc1O [GW513184X], COc1cccc(-n2ncc3c(N/N=C/c4ccncc4)ncnc32)c1 [GW784752X] is higher in “Percent Control” value: 66% for the first, 96% for the second.

Compared with COc1ccccc1-c1cc(/C=C2\C(=O)Nc3ncc(Br)cc32)cc(Br)c1O [GW442130X], O=C1Nc2ccc(C(=O)c3ccco3)cc2C1=Cc1cc(Cl)c(O)c(Cl)c1 [GW406108X] is lower in “Percent Control” value: 96% for the first, 50% for the second.

First: CN1CCN(C(=O)c2ccc(NC(=O)Nc3ccc(N(C)c4ccnc(Nc5ccc(CS(C)(=O)=O)cc5)n4)cc3)cc2)CC1.Cl [GW830263A]
Second: CN(C)CCNC(=O)Nc1ccc(N(C)c2ccnc(Nc3ccc(CS(C)(=O)=O)cc3)n2)cc1.Cl [GW830900A]
The “Percent Control” value of the first is lower: 33% for the first, 66% for the second.

Going from COc1cc(/C=N/Nc2ncnc3[nH]ncc23)ccc1O [GW578748X] to COc1cccc(-c2c[nH]c3c(N/N=C/c4ccncc4)ncnc23)c1 [GW814408X], the “Percent Control” value falls from 100% to 65%.

Going from Cc1cc(O)cc(C)c1/C=C/c1cncc(C(N)=O)c1 [GW435821X] to COc1cc2ncn(-c3cc(O[C@H](C)c4ccccc4Cl)c(C(N)=O)s3)c2cc1OC [GSK237701A], the “Percent Control” value falls from 100% to 90%.

CCS(=O)(=O)c1ccc(OC)c(Nc2ncc(-c3cccc(F)c3)o2)c1 [GW621970X] and NS(=O)(=O)c1ccc(Nc2ncc(-c3ccccc3)o2)cc1 [GW572399X] are the same in “Percent Control” value: 100% for the first, 100% for the second.

First: Cl.O=C(Nc1ccc(Oc2ccc3[nH]c(NC(=O)c4ccco4)nc3c2)cc1)Nc1cc(C(F)(F)F)ccc1F [GW683134A]
Second: Cl.O=C(Nc1ccc(Oc2ccc3[nH]c(NC(=O)c4ccccc4)nc3c2)cc1)Nc1cc(C(F)(F)F)ccc1F [GW709042A]
The “Percent Control” value of the first is lower: 95% for the first, 100% for the second.

Compared with Nc1ncnc2occ(-c3ccc(NC(=O)Nc4cc(C(F)(F)F)ccc4F)cc3)c12 [GW770249X], COC(=O)Nc1nc2ccc(Oc3ccc(NC(=O)Nc4cc(C(F)(F)F)ccc4F)cc3)cc2s1.Cl [GW693917A] is higher in “Percent Control” value: 56% for the first, 57% for the second.

Compared with O=C(Nc1n[nH]c2nc(-c3ccc(O)cc3)c(Br)cc12)C1CC1 [SB-725317], CC1=C(C(=O)Nc2ccc3[nH]ncc3c2)C(c2ccc(Cl)c(Cl)c2)CC(=O)N1 (stereo not shown) [GSK299115A] is lower in “Percent Control” value: 84% for the first, 73% for the second.

Going from NS(=O)(=O)c1ccc(N/N=C2\C(=O)Nc3ccc(Cl)cc32)cc1 [GW280670X] to NS(=O)(=O)c1ccc(N/N=C2\C(=O)Nc3ccc(-c4cnco4)cc32)cc1 [GW276655], the “Percent Control” value falls from 99% to 62%.

Compared with CC1=C(C(=O)Nc2ccc3[nH]ncc3c2)C(c2ccc3ccccc3c2)CC(=O)N1 (stereo not shown) [GSK270822A], C/C(Nc1ccc(S(N)(=O)=O)cc1)=C1/C(=O)Nc2ccccc21 [GW335962X] is higher in “Percent Control” value: 79% for the first, 89% for the second.

Going from NS(=O)(=O)c1ccc(N/N=C2\C(=O)Nc3ccc(C(=O)NCCc4c[nH]cn4)cc32)cc1 [GW300660X] to NS(=O)(=O)c1ccc(N/N=C2\C(=O)Nc3ccc(C(=O)NCc4ccncc4)cc32)cc1 [GW300657X], the “Percent Control” value falls from 100% to 88%.

First: COc1ccc2cc(-c3c(-c4ccncc4)nc(-c4ccc(S(C)(=O)=O)cc4C)n3C)ccc2c1 [SB-633825]
Second: CCc1ccc(Oc2nccc(-c3c(-c4ccc(F)cc4)ncn3C3CCNCC3)n2)cc1 [SB-242719]
The “Percent Control” value of the first is lower: 39% for the first, 69% for the second.

COc1ccc2c(-c3ccnc(Nc4cccc(OC(F)(F)F)c4)n3)cnn2n1 [GW810372X] and COc1ccc(COc2ccc(Cc3cnc(N)nc3N)cc2OC)cc1 [GW632580X] are the same in “Percent Control” value: 100% for the first, 100% for the second.

Going from Cl.O=C(O[C@H]1CN[C@H](C#Cc2cc3ncnc(Nc4ccc5c(cnn5Cc5ccccc5)c4)c3s2)C1)N1CCOCC1 [GSK200398A] to C[C@@H](Oc1cc(-n2cnc3ccc(OC4CCN(C)CC4)cc32)sc1C(N)=O)c1ccccc1Cl [GSK579289A], the “Percent Control” value falls from 83% to 49%.

Compared with COc1cc(C)c(N(C)C(=O)CN(C)C)cc1Nc1nc(Nc2cccc(F)c2C(N)=O)c2cc[nH]c2n1 [GSK2219385], COc1cc(N2CCN(C(C)C)CC2)ccc1Nc1nc(Nc2ccc(F)cc2C(=O)NC[C@@H](O)CO)c2cc[nH]c2n1 [GSK1392956A] is lower in “Percent Control” value: 100% for the first, 94% for the second.

First: CC(C)COC(=O)c1ccc2c(c1)/C(=C/Nc1ccc(S(N)(=O)=O)cc1)C(=O)N2 [GW416981X]
Second: CCn1c(-c2nonc2N)nc2c(C#CC(C)(C)O)nc(OCCNC)cc21.Cl [GSK949675]
The “Percent Control” value of the first is lower: 86% for the first, 95% for the second.
